According to PubChem BioAssay (NCI):
Compounds without any hit were thinned out: in the full panel of roughly 79,000, 15% have a hit. A number with no mark means an inactive call. Activity calls are given as the source filed them. Rule as the data show it: active = growth inhibition above about 70%; inactive = the rest.

Assay: NCI Yeast Anticancer Drug Screen. Data for the rad50 strain (AID 155);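 also: 0% = growth of vehicle-only cultures of the same strain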
Details: S. cerevisiae rad50 strain growth inhibition; at 5.0 µM (retest, dose inferred, filed as 0.5); hits give high values
Summary of the method: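 A DNA repair-deficient yeast mutant serves as the test organism; compound-induced growth inhibition is calculated against vehicle-treated cells.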

Structure (SMILES) | growth inhibition
CCCCCCCCCCCCCCCBr | -27%
CCCCCCCCCCCC(=O)OCC(C)C | 5%
O[Si](O)(c1ccccc1)c1ccccc1 | 13%
O=C(c1ccccc1)C(C(=O)c1ccccc1)c1ccc2ccccc2n1 | 0%
O=C1C=CC(=O)N1c1ccccc1[N+](=O)[O-] | 98% (active)
CCCCCCCCCCCC(O)=C1C(=O)CC(O)CC1=O (stereo not given) | 33%
OCCc1cccc2ccc3ccccc3c12 | 0%
O=C1C(=O)C(Cl)=C(Cl)C(Cl)=C1Cl | -3%
O=C1C=CC2C(=O)c3ccccc3C(=O)C2=C1 (stereo not given) | 21%
O=C(N(c1ccc(Cl)cc1)c1ccc(Cl)cc1)C(Cl)(Cl)Cl | 20%
COc1cccc2c1S(=O)(=O)C(c1ccccc1)=CC2=O | 45%
COc1cc(-c2nn3c(=O)n(-c4ccc(Cl)cc4)c(=O)nc3s2)cc(OC)c1OC | 6%
O=[N+]([O-])C1(CO)COC(CCc2ccccc2)OC1 (stereo not given) | -2%
COc1ccc(C(=O)CCc2c[nH]c3ccccc23)c(O)c1 | 2%
CC/C(=C(\CC)c1ccc(OCCN2CCOCC2)cc1)c1ccc(OCCN2CCOCC2)cc1 | 47%
CCCCCCCCCCCN1C(=O)c2ccccc2S1(=O)=O | -3%
CCCCCCCCCCCC(=O)NN | 14%
CCN1CCC(O)(/C=C/c2ccccc2)C(C(=O)/C=C/c2ccccc2)C1 (stereo not given) | 11%
NC(=S)NNCCC(=O)Nc1ccccc1C(F)(F)F | 2%
NS(=O)(=O)c1ccc(N=Cc2c3ccccc3nc3cc(Cl)ccc23)cc1 | 10%

Structure (SMILES) | growth inhibition
Nc1ccc(O)c(=O)cc1 | -1%
Oc1ccc[nH]c1=S | 19%
COc1cccc2c1C(=O)c1c(O)c3c(c(O)c1C2=O)C[C@@](O)(/C(C)=N/NC(=O)c1ccc(Cl)c(Cl)c1)C[C@@H]3OC1CC(N)C(O)C(C)O1 (stereo not given in full) | 89% (active)
O=C1c2ccccc2C(=O)c2c1ccc(O)c2O.[Cu] | 87% (active)
CCC(=O)C(C(=O)CC)c1c(OC(=O)c2ccccc2)ccc(O)c1C(=O)OC | -4%
CC(C)CCCC(C)C1CCC2(C)C3=CCC4C(C)(CCC(O)C4(C)C)C3=CCC12C (stereo not given) | 0%
CCNC(=O)COc1ccc(Cl)cc1Cl | -2%
CCN1CCC(O)(/C=C/c2ccc(Cl)c(Cl)c2)C(C(=O)/C=C/c2ccc(Cl)c(Cl)c2)C1 (stereo not given) | 99% (active)
Nc1ccc(-c2ccc(N)cc2S(=O)(=O)O)c(S(=O)(=O)O)c1 | 2%
COc1ccc2c(c1)CCc1c(-c3noc4c3CCc3cc(OC)ccc3-4)noc1-2 | -7%
Cc1ccc(NC(=S)N(CCC#N)C2CCCCC2)cc1C | -12%
COc1ccc2c(c1)CC1c3c(ccc(OC)c3O)CC2N1C (stereo not given) | -15%
CCN(CC)CCCC(C)Nc1c2ccccc2nc2c(C)cc(Br)cc12 (stereo not given) | 2%
O=C(O)c1cc2ccc3cccc4ccc(c1)c2c34 | 4%
CCOC(=O)NC(=S)Nc1ccsc1 | 0%
CC(C)CCC(C)(C)c1cc(O)ccc1O | 35%
COc1ccc(C(c2cc3c(cc2O)OCO3)N2CCOCC2)c(OC)c1OC (stereo not given) | 4%
CCOC(=O)C1=C(C)NC(C)=C(C(=O)OCC)C1c1c(-c2ccccc2)noc1C | 23%
O=C(CCl)Oc1ccc(Sc2ccc(OC(=O)CCl)cc2)cc1 | 6%
Nc1ccc2[nH]c3ccccc3c2c1 | -4%

Same assay, conditions: S. cerevisiae rad50 strain growth inhibition; at 50.0 µM (retest, dose inferred, filed as 5.0); hits give high values

Structure (SMILES) | growth inhibition
CCCCCCCCCCCCCCCBr | 4%
CCCCCCCCCCCC(=O)OCC(C)C | -19%
O[Si](O)(c1ccccc1)c1ccccc1 | 92% (active)
O=C(c1ccccc1)C(C(=O)c1ccccc1)c1ccc2ccccc2n1 | 1%
O=C1C=CC(=O)N1c1ccccc1[N+](=O)[O-] | 99% (active)
CCCCCCCCCCCC(O)=C1C(=O)CC(O)CC1=O (stereo not given) | 88% (active)
OCCc1cccc2ccc3ccccc3c12 | 62%
O=C1C(=O)C(Cl)=C(Cl)C(Cl)=C1Cl | 97% (active)
O=C1C=CC2C(=O)c3ccccc3C(=O)C2=C1 (stereo not given) | 89% (active)
O=C(N(c1ccc(Cl)cc1)c1ccc(Cl)cc1)C(Cl)(Cl)Cl | 68%
COc1cccc2c1S(=O)(=O)C(c1ccccc1)=CC2=O | 99% (active)
COc1cc(-c2nn3c(=O)n(-c4ccc(Cl)cc4)c(=O)nc3s2)cc(OC)c1OC | -2%
O=[N+]([O-])C1(CO)COC(CCc2ccccc2)OC1 (stereo not given) | 5%
COc1ccc(C(=O)CCc2c[nH]c3ccccc23)c(O)c1 | 43%
CC/C(=C(\CC)c1ccc(OCCN2CCOCC2)cc1)c1ccc(OCCN2CCOCC2)cc1 | 63%
CCCCCCCCCCCN1C(=O)c2ccccc2S1(=O)=O | 78% (active)
CCCCCCCCCCCC(=O)NN | 82% (active)
CCN1CCC(O)(/C=C/c2ccccc2)C(C(=O)/C=C/c2ccccc2)C1 (stereo not given) | 89% (active)
NC(=S)NNCCC(=O)Nc1ccccc1C(F)(F)F | 3%
NS(=O)(=O)c1ccc(N=Cc2c3ccccc3nc3cc(Cl)ccc23)cc1 | 34%

Structure (SMILES) | growth inhibition
Nc1ccc(O)c(=O)cc1 | 1%
Oc1ccc[nH]c1=S | 18%
COc1cccc2c1C(=O)c1c(O)c3c(c(O)c1C2=O)C[C@@](O)(/C(C)=N/NC(=O)c1ccc(Cl)c(Cl)c1)C[C@@H]3OC1CC(N)C(O)C(C)O1 (stereo not given in full) | 99% (active)
O=C1c2ccccc2C(=O)c2c1ccc(O)c2O.[Cu] | 92% (active)
CCC(=O)C(C(=O)CC)c1c(OC(=O)c2ccccc2)ccc(O)c1C(=O)OC | 30%
CC(C)CCCC(C)C1CCC2(C)C3=CCC4C(C)(CCC(O)C4(C)C)C3=CCC12C (stereo not given) | 83% (active)
CCNC(=O)COc1ccc(Cl)cc1Cl | 10%
CCN1CCC(O)(/C=C/c2ccc(Cl)c(Cl)c2)C(C(=O)/C=C/c2ccc(Cl)c(Cl)c2)C1 (stereo not given) | 99% (active)
Nc1ccc(-c2ccc(N)cc2S(=O)(=O)O)c(S(=O)(=O)O)c1 | 0%
COc1ccc2c(c1)CCc1c(-c3noc4c3CCc3cc(OC)ccc3-4)noc1-2 | -15%
Cc1ccc(NC(=S)N(CCC#N)C2CCCCC2)cc1C | -10%
COc1ccc2c(c1)CC1c3c(ccc(OC)c3O)CC2N1C (stereo not given) | 56%
CCN(CC)CCCC(C)Nc1c2ccccc2nc2c(C)cc(Br)cc12 (stereo not given) | 72% (active)
O=C(O)c1cc2ccc3cccc4ccc(c1)c2c34 | 93% (active)
CCOC(=O)NC(=S)Nc1ccsc1 | -7%
CC(C)CCC(C)(C)c1cc(O)ccc1O | 99% (active)
COc1ccc(C(c2cc3c(cc2O)OCO3)N2CCOCC2)c(OC)c1OC (stereo not given) | 96% (active)
CCOC(=O)C1=C(C)NC(C)=C(C(=O)OCC)C1c1c(-c2ccccc2)noc1C | 84% (active)
O=C(CCl)Oc1ccc(Sc2ccc(OC(=O)CCl)cc2)cc1 | 97% (active)
Nc1ccc2[nH]c3ccccc3c2c1 | 6%
